Source: PubChem
Beta2AR agonist: activates human beta-2 adrenergic receptor causing internalization; AID 504454; Am2.2-beta2AR cells, FAP receptor internalization, flow cytometry; 340,000 compounds, 0.43% hits; response, % (test concentration not listed);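 active = response above a set limit, near 3 SD of response in nonfluorescent compounds, cut at about 42% in these data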
MEKK3 PB1 HTS: raises or lowers MEK5 binding to the human MEKK3 PB1 domain | Q99759 | 290,000 compounds, 1.4% hits | binding response (% of control), % at 10 µM | AID 1529 | bead-based flow cytometry, Alexa488-MEK5 binding to MEKK3; actives lie on both sides; 0 = blocked by unlabeled MEK5, 100 = vehicle;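 active = binding response more than 3 SD above or below the average of its plate-row segment, actives on both sides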;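 note: Alexa488 bead fluorescence after subtracting the streptavidin-only scavenger bead signal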
Target sequence (Q99759 whole entry, looked up, the tested form may be a part): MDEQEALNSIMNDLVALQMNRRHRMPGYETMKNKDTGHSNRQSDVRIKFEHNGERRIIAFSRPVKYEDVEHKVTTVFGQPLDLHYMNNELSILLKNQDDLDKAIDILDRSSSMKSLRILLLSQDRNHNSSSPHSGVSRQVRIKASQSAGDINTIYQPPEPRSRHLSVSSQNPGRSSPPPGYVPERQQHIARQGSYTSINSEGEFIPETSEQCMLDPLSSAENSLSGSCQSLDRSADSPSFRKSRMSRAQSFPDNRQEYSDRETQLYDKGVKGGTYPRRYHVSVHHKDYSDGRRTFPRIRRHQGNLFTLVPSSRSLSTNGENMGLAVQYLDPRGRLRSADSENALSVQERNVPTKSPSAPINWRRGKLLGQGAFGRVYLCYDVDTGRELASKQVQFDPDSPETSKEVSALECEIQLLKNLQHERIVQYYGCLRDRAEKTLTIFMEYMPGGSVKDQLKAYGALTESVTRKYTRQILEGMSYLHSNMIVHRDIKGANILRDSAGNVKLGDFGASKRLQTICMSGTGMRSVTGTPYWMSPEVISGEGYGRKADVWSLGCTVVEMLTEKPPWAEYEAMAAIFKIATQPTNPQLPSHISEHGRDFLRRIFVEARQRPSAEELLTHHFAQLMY
GRK2 aptamer HTS: human GRK2 inhibition via aptamer displacement; inhibition of aptamer binding, % at 10 µM; P25098; 330,000 compounds, 0.59% hits; bead flow cytometry, FAM-aptamer displacement from GRK2;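 active = inhibition of aptamer binding above 40%, roughly 3 SD of noise, on plates passing a quality check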;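 note: median bead fluorescence of bound FAM aptamer so fluorescent compounds give negative values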
MEKK2wt PB1 HTS: raises or lowers MEK5 binding to wildtype human MEKK2 PB1 domain | Q9Y2U5 | bead flow cytometry, Alexa488-MEK5 binding to MEKK2 WT; actives lie on both sides | binding response (% of control), % at 10 µM | 290,000 compounds, 1.1% hits | AID 1531; in the data active = binding response below about 67% or above about 130%
MEKK2mut PB1 HTS: signal of MEK5 binding to mutant human MEKK2 PB1 domain | bead flow cytometry, Alexa488-MEK5 binding to MEKK2 mutant | percent response, % at 10 µM | AID 1530 | 290,000 compounds, 0.35% hits; in the data active = percent response above about 24%, passing the limit was not always enough
MEKK2wt confirm: raises or lowers MEK5 binding to wildtype human MEKK2, retest; bead flow cytometry, Alexa488-MEK5 binding to MEKK2 WT; actives lie on both sides; binding response (% of control), % at 10 µM; shares compounds with MEKK3 PB1 HTS; AID 1892; 5,900 compounds, 2.4% hits; in the data active = binding response below about 16% or above about 210%; inactive = in between
MEKK2mut-MEK5: signal of MEK5 binding to mutant human MEKK2, retest | 5,900 compounds, 2% hits | bead flow cytometry, Alexa488-MEK5 binding to MEKK2 mutant | AID 1893 | shares compounds with MEKK3 PB1 HTS | percent response, % at 10 µM; in the data active = percent response mostly above about 71%, no sharp cut-off; inactive = mostly below about 38%;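 note: higher means compound restores mutant binding toward wildtype level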
MEKK3 confirm: MEKK3-MEK5 PB1 inhibition, single concentration confirmation; shares compounds with MEKK3 PB1 HTS; bead flow cytometry, Alexa488-MEK5 binding to MEKK3; active compounds read low; binding response (% of control), % at 10 µM; 5,900 compounds, 1.8% hits; AID 1894;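 active = binding response below 72% of control, or above a set upper limit, though filed actives all read lower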;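 note: 100% = DMSO only wells and 0% = binding blocked by excess unlabeled MEK5; lower values mean stronger disruption of MEK5 binding to MEKK3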
An asterisk follows results filed as active; . = not tested or not shown; [ ] = remark or other dose. The list is not random: actives were taken first. Their share in the collection is about 2.9%.

SMILES	Beta2AR agonist	MEKK3 PB1 HTS	GRK2 aptamer HTS	MEKK2wt PB1 HTS	MEKK2mut PB1 HTS	MEKK2wt confirm	MEKK2mut-MEK5	MEKK3 confirm
COc1ccc(C(=O)N(CC2CCCO2)C(C(=O)NCCC(C)C)c2ccc(C)cc2)cc1OC (configuration not stated)	2.5	132.0*	3.0	111.0	2.0	90.0	1.0	94.0
COc1ccc(S(=O)(=O)N(C)C[C@H]2Oc3ccc(NC(=O)Cc4ccccc4)cc3C(=O)N([C@H](C)CO)C[C@@H]2C)cc1	-1.0	.	0.0	.	.	.	.	.
O=C(CCCOc1ccccc1)NCCc1nc2ccccc2[nH]1	-5.7	74.0*[inhibitor]	2.0	87.0	-6.0	106.0	5.0	101.0
Cc1ccc2c(c1)c1c3n2CCN=C3CCC1	5.0	89.0	0.0	91.0	-4.0	.	.	.
COc1ccc(NC(=O)CSc2nc(N)cc(=O)[nH]2)cc1S(=O)(=O)N1CCCCC1	-8.7	.	.	.	.	.	.	.
COC(=O)c1ccc(/C=C/C(=O)OCC(=O)Nc2sccc2C(N)=O)cc1	2.7	.	0.0	.	.	.	.	.
CC(=O)Cn1cnc2c(cnn2-c2ccc(C)c(C)c2)c1=O	6.5	99.0	1.0	103.0	1.0	.	.	.
COc1cc([N+](=O)[O-])ccc1NC(=O)NCC1CCN(Cc2ccc(Cl)cc2)CC1	5.0	104.0	0.0	132.0	15.0	.	.	.
COc1cccc(OC)c1-c1nn2c(-c3ccco3)nnc2s1	1.9	129.0*	3.0	97.0	1.0	95.0	0.0	97.0
CC(C)c1cc(CNC(=O)c2cc(COc3cncc(Cl)c3)on2)on1	-12.8	104.0	.	105.0	6.0	.	.	.
CSc1cccc(NC(=O)/C=C/c2ccc(Cl)cc2)c1	-4.6	107.0	3.0	146.0*	10.0	126.0	12.0	107.0
COc1cccc(CNS(=O)(=O)c2ccc(-n3cnnn3)c(C)c2)c1	-2.5	101.0	0.0	98.0	1.0	.	.	.
Cc1ccc(C)c(S(=O)(=O)NCc2ccncc2)c1	-6.7	137.0*	7.0	128.0	11.0	89.0	-9.0	97.0
CCN(Cc1ccncc1)C(=O)c1ccc(C)c(S(=O)(=O)N2CCCCC2)c1	2.7	.	0.0	.	.	.	.	.
COc1ccc(-n2nc(C(=O)NCC(=O)N3CCN(c4ccccc4)CC3)c3ccccc3c2=O)cc1OC	-4.9	102.0	0.0	104.0	3.0	.	.	.
COc1ccccc1NCC(O)Cn1c2ccccc2c2ccccc21 (configuration not stated)	2.3	99.0	0.0	99.0	-2.0	.	.	.
O=C(O)c1cccc(NC(=S)NC(NC(=O)c2ccccc2[N+](=O)[O-])C(Cl)(Cl)Cl)c1 (configuration not stated)	6.1	103.0	3.0	101.0	2.0	.	.	.
COc1cccc(/C=N/n2c(CO)nc3ccccc32)c1OC	-3.1	71.0*[inhibitor]	0.0	77.0	-8.0	106.0	5.0	103.0
O=C(NCCS(=O)(=O)N1CCN(c2cccc(Cl)c2)CC1)C1CCCC1	-2.5	.	1.0	.	.	.	.	.
CCCN(CCC)S(=O)(=O)c1ccc(NC(=O)Cc2cccs2)cc1	-0.8	100.0	4.0	100.0	1.0	.	.	.
CCC1CCC(N2CCN(c3ccc([N+](=O)[O-])cc3)CC2)CC1 (configuration not stated)	4.0	111.0	0.0	115.0	5.0	.	.	.
CC(=O)c1ccc(NC(=S)Nc2ccc3[nH]c(=O)[nH]c3c2)cc1	-0.1	5.0*[inhibitor]	0.0	7.0*[inhibitor]	-19.0	109.0	-2.0	104.0
CCCn1c(N2CCN(C(=O)N3CCCCC3)CC2)nc2ccccc21	-21.4	2.0*[inhibitor]	0.0	2.0*[inhibitor]	-18.0	104.0	1.0	101.0
COc1cccc(C(=O)NC(=S)Nc2ccc(Cl)cc2C(=O)O)c1	1.9	131.0*	0.0	130.0	25.0	100.0	3.0	103.0
O=C(Cn1cccc1C(=O)c1ccccc1)NCCCN1CCOCC1	3.5	95.0	4.0	94.0	-5.0	.	.	.
SMILES	Beta2AR agonist	MEKK3 PB1 HTS	GRK2 aptamer HTS	MEKK2wt PB1 HTS	MEKK2mut PB1 HTS	MEKK2wt confirm	MEKK2mut-MEK5	MEKK3 confirm
COc1nc(Nc2ccccc2F)nc(OC)n1	2.1	102.0	1.0	102.0	25.0*	105.0	1.0	101.0
O=[N+]([O-])c1ccc(S(=O)(=O)c2ccccc2)nc1	30.4	105.0	2.0	103.0	10.0	.	.	.
CCCCCCOc1ccc(/C(C)=N/NC2=NCCN2)cc1	38.3	112.0	0.0	204.0*	36.0*	205.0	64.0	111.0
CCC1=Nc2cc(C(=O)NCCCOC)ccc2Sc2ccccc21	25.2	125.0*	0.0	127.0	6.0	98.0	0.0	105.0
COc1cc(/C=C/c2ccc3cccc(OC)c3n2)c(O)c([N+](=O)[O-])c1	3.3	50.0*[inhibitor]	1.0	55.0*[inhibitor]	-15.0	94.0	-7.0	92.0
O=C(CN1CCCC1)Nc1ccc(F)c(Cl)c1	10.4	103.0	0.0	112.0	2.0	.	.	.
CC(C)(C)NCc1cc(Cl)ccc1OCc1ccccc1F	-2.0	75.0*[inhibitor]	0.0	70.0	-22.0	101.0	0.0	99.0
FC(F)(F)c1nnc2ccc(N3CCCCCC3)nn12	-2.9	81.0*[inhibitor]	1.0	91.0	-14.0	98.0	-2.0	100.0
CCN(C(=O)CSc1nnc(NCCOC)s1)c1c(N)n(Cc2ccccc2)c(=O)[nH]c1=O	-9.1	.	.	.	.	.	.	.
O=[N+]([O-])c1ccc(N/N=C/c2sc(N3CCOCC3)nc2-c2ccccc2)c(S(=O)(=O)Nc2ccc(Cl)cc2)c1	-639.3	11.0*[inhibitor]	.	.	-32.0	79.0	-9.0	82.0
